Each structure is given as a SMILES string. About 83,000 compounds went through this panel and 20% of them were active in at least one assay; those are over-represented in the sample as a whole.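 For each line, cells grew in 96-well plates with the test compound present at a single concentration for 48 hours.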 A number with no mark means an inactive call. Activity calls are given as the source filed them. Rule for the calls: active = growth percent below 10; inactive = the rest.

What all share (experiment): NCI-60 one-dose screen, 48 h (100 = growth as untreated, 0 = no growth, -100 = all killed)
Common to all, as to conditions: 10 µM unless noted

Test [1] deals with SR leukemia.
The test system of test [2] is RPMI-8226 leukemia.
In test [3] the test system is OVCAR-8 ovarian.
For test [4], the system named is OVCAR-5 ovarian.
In test [5] the test system is OVCAR-4 ovarian.
The subject of test [6] is SK-OV-3 ovarian.
Test [7] concerns IGROV1 ovarian.
Test [8] concerns HS 578T breast.
The subject of test [9] is NCI/ADR-RES ovarian.

In the case of `O=S(=O)(Oc1ccc(-c2cn3ccoc3n2)cc1)c1cccc(C(F)(F)F)c1`, the growth is 100% in test [1]; 94.4% in test [2]; 101% in test [3]; 103% in test [4]; 102% in test [5]; 117% in test [6]. In addition, the results for the growth in test [7], in [8] and in [9] were 106%, 98.6% and 106%, respectively.

Consider `CC1=Cc2ccccc2OC12C=Cc1ccccc1O2` (configuration not stated), for which the growth in test [1] was 103%; in [2], 104%; in test [3] it was 103%; in test [4], 102%; in test [5], 105%; in test [6], 102%. For the same compound, the growth in test [7] was 69.1%; in test [8] it was 106%; in [9], 98.6%.

With `O=C1/C(=C/C=C/c2ccco2)SC(=S)N1Cc1ccccc1`, the growth is 46.3% in test [1]; 93.6% in [2]; 100% in test [3]; 105% in test [4]; 95.1% in test [5]; 103% in test [6]. Besides, the growth in [7] was 92.9%; in test [8], 104%; in test [9], 99.8%.

`COc1ccc(/C(=N\N=C(N)N)c2ccc(Cl)cc2)cc1OC`: the growth was 42.7% in test [1]; 70.4% in test [2]; 87.2% in test [3]; 78.2% in [4]; 88.4% in test [5]; 78.5% in test [6]. In addition, the growth in test [7] is 51.5%; in test [8], 67.5%; in test [9], 99.3%.

`Cc1ccsc1[C@H]1c2[nH]c3ccccc3c2C[C@H]2C(=O)N(CCCCCCC(=O)NO)CC(=O)N12`: the growth in test [1] is 42%; in [2] it was 58.8%; in test [3], 79.2%; in test [4], 73.7%; in test [5], 106%; in test [6], 105%. Also, the growth was 87.4% in [7], 85.4% in test [8] and 95.9% in test [9].

Take `CN(C)c1cccc2c(S(=O)(=O)Nc3cccc(-c4csc(NC(=O)CCCCCN5CCN(CCO)CC5)n4)c3)cccc12`: the growth in test [1] is -9.78% (active); in test [2], 47.2%; in [3], 89%; in test [4], 88.7%; in test [5], 92.4%; in test [6], 107%. Besides, the growth in [7] is 86.1%; in test [8] it was 85.1%; in [9], 103%.

Regarding `Cn1cc(-c2nn3cc(-c4ccncc4)nc3s2)c2cc(F)ccc21`, the growth is 1.87% (active) in [1]; 55.3% in [2]; 58.6% in test [3]; 100% in [4]; 72.8% in [5]; 92.7% in [6]. For the same compound, the growth in [7] was 64.9%; in [8], 86.7%; in test [9] it was 78.7%.

On to `C#Cc1nc(C(=O)NCCCCCCC(=O)NO)cs1`, for which the growth in [1] is 0.171% (active); in [2], -10.1% (active); in test [3], 15.8%; in test [4] it was 10.2%; in test [5], 25.8%; in test [6], 29.2%. For the same compound, the growth in test [7] was -72.6% (active); in test [8], -3.14% (active); in [9], 2.01% (active).

Take `C/C(=N\NC(=O)Nc1ccccc1)c1nnn(-c2ccc([N+](=O)[O-])cc2)c1C`: the growth in [1] was 100%; in test [2] it was 102%; in test [3], 102%; in test [4], 112%; in [5], 105%; in [6], 109%. Further, the growth in [7] was 112%; in [8], 116%; in [9], 102%.

Consider `Cc1ccc(S(=O)(=O)c2nc(-c3ccc(F)cc3)oc2S(C)(=O)=O)cc1`, for which the growth in test [1] is 8.12% (active); in [2] it was 31.7%; in test [3], 86.9%; in test [4], 95.2%; in test [5], 92.1%; in test [6] it was 100%. The growth in test [7] is 45.2%; in [8] it was 90.6%; in [9], 92%.

As to `Fc1cc(F)cc(NNC(=S)c2ccccc2)c1`, the growth in [1] is 23.2%; in [2] it was 15.6%; in [3], 41%; in test [4], 91.8%; in test [5], 49.1%; in [6] it was 28.1%. In addition, the growth was 57.2% in test [7], 61.3% in test [8] and 55.2% in [9].

Take `CNC(=O)c1cc(N2CCc3cc(NC(=O)Nc4ccc(N5CCN(C)CC5)c(C(F)(F)F)c4)ccc32)ccn1`: the growth in test [1] was -12.6% (active); in test [2] it was -16.4% (active); in [3], 95.9%; in test [4] it was 95.3%; in test [5] it was 83.4%; in [6] it was 107%. Also, the values for the growth in test [7], in test [8] and in test [9] were 96.2%, 61.4% and 97.4%, respectively.

Turning to `CN1CCN(CCNc2nc(-c3cccc(NS(=O)(=O)c4cccc5c(N(C)C)cccc45)c3)cs2)CC1`, the growth in test [1] was 23.4%; in test [2], 35.8%; in test [3], 75.9%; in [4], 90.3%; in test [5], 71.5%; in test [6], 91.6%. The growth in test [7] was 78.5%; in test [8], 87.9%; in test [9], 86.9%.

For `COCCOc1ccc2ncc(C#Cc3cncc(C(=O)Nc4ccc(CN5CCN(C)CC5)c(C(F)(F)F)c4)c3)n2n1`, the growth is 0.746% (active) in test [1]; 23.4% in [2]; 24.4% in test [3]; 21.8% in test [4]; 43.2% in [5]; 24% in [6]. The growth was 9.76% (active) in test [7], -13.3% (active) in test [8] and 3.81% (active) in [9].

Turning to `O=c1c2cc(-c3ccc(F)cc3F)ccc2n(Nc2ccccc2)c(=O)n1-c1cccc(C(F)(F)F)c1`, the growth in [1] was 9.45% (active); in test [2], -6.8% (active); in [3] it was 13.3%; in test [4] it was 79.3%; in test [5], 30.7%; in test [6] it was 8.64% (active). The figures for the growth in test [7], in [8] and in test [9] were 17.4%, -3.07% (active) and 3.74% (active), respectively.

Consider `CC[C@]12CC(C(=O)OC)=C3Nc4ccccc4[C@@]34CCN(C14)[C@@H]1c3cc4c(cc3O[C@@H]1[C@H]2O)NC1=C(C(=O)OC)C[C@@]2(CC)C3N(CC[C@@]143)C[C@H]1O[C@H]12` (some centres not stated), for which the growth in [1] is 6.59% (active); in test [2] it was -3% (active); in test [3] it was 24.4%; in test [4], 38.6%; in [5] it was 33.2%; in [6], 27.9%. Besides, the growth in test [7] was 15.9%; in test [8], 12.2%; in test [9], 1.07% (active).

Turning to `CN(C)CCNc1ccc2ncc(C#Cc3cncc(C(=O)Nc4ccc(CN5CCN(C)CC5)c(C(F)(F)F)c4)c3)n2n1`, the growth in test [1] was 0.232% (active); in test [2] it was -11.2% (active); in test [3], 1.03% (active); in test [4], 11.4%; in [5] it was -10.1% (active); in test [6], 45.1%. Also, the growth in test [7] was 0.103% (active); in test [8] it was -16.1% (active); in test [9] it was 76%.

On to `NS(=O)(=O)c1ccc(Nc2nc(N/N=C/c3ccc4c(c3)OCO4)nc(Nc3ccccc3)n2)cc1`, for which the growth is 20% in test [1]; 54.3% in test [2]; 49.7% in test [3]; 90.8% in test [4]; 55.5% in test [5]; 65.7% in test [6]. Moreover, the growth was 36.6% in test [7], 52% in [8] and 90.9% in [9].

Consider `O=C1[C@H]2Cc3c([nH]c4ccccc34)[C@H](c3ccc(Cl)cc3)N2C(=O)CN1C1CCN(CC2CCCCC2)CC1`, for which the growth was -5.73% (active) in test [1]; 23.4% in test [2]; 74.9% in test [3]; 96.1% in [4]; 72.7% in [5]; 93.8% in test [6]. Besides, the figures for the growth in test [7], in test [8] and in test [9] were 72.2%, 74.4% and 68.5%, respectively.

On to `COc1cc2cc(Oc3ccc(NC(=O)Nc4ccc(F)c(C(F)(F)F)c4)cc3)c(C)nc2cc1OCCN(C)C`, for which the growth in [1] was 1.94% (active); in test [2], 80.2%; in test [3], 102%; in [4], 137%; in test [5] it was 112%; in test [6], 116%. For the same compound, the growth is 101% in test [7], 108% in test [8] and 41.2% in test [9].

Take `CC(C)[C@H]1c2[nH]c3ccccc3c2C[C@H]2C(=O)N(CCCCCCC(=O)NO)CC(=O)N12`: the growth in test [1] is 33.6%; in test [2], 58.6%; in test [3], 60.8%; in [4], 81.5%; in test [5], 99.9%; in test [6] it was 95%. The growth was 92.9% in [7], 74.2% in test [8] and 95.3% in [9].

As to `CC[C@]12C=CCN3CC[C@@]4(c5ccc(OC)cc5N(C)[C@H]4[C@@](O)(C(=O)OC)[C@@H]1OC(=O)CCN1CCc4ccccc4C1)[C@@H]32`, the growth in test [1] was 82.2%; in test [2] it was 78.4%; in test [3], 94.9%; in test [4], 96.3%; in test [5], 91.2%; in test [6], 103%. For the same compound, the growth in test [7] was 81.5%; in test [8] it was 92%; in test [9], 80.5%.

Regarding `Brc1ccc2[nH]cc(-c3nn4cc(-c5nccs5)nc4s3)c2c1`, the growth is 45.2% in test [1]; 4.55% (active) in test [2]; 10.5% in test [3]; 67.5% in test [4]; -4% (active) in [5]; 61.5% in test [6]. The growth in [7] was 32%; in test [8], -0.729% (active); in test [9] it was 15.8%.

With `O=C(CCCCCCN1CC(=O)N2[C@@H](C3CC3)c3[nH]c4ccccc4c3C[C@H]2C1=O)NO`, the growth in [1] is 36.5%; in [2] it was 56.2%; in [3], 37.5%; in test [4] it was 71.8%; in test [5], 97.6%; in test [6], 102%. The growth was 89.2% in [7], 62% in test [8] and 75.7% in test [9].

`O=C1C(SCc2ccccc2)=C(Cl)CN1c1ccc(Cl)cc1`: the growth in test [1] is 1.35% (active); in test [2] it was 88.8%; in test [3] it was 95.2%; in test [4], 109%; in [5] it was 103%; in test [6], 117%. In addition, the figures for the growth in [7], in test [8] and in [9] were 104%, 100% and 105%, respectively.

Regarding `COc1ccc(/C=N\NC(=O)c2cnn(CC(O)c3ccccc3)c2N)cc1OCc1ccc(Cl)cc1` (configuration not stated), the growth in test [1] is 65.8%; in [2], 65.5%; in test [3], 74%; in test [4], 79.9%; in test [5], 74.1%; in [6] it was 93.8%. The growth in [7] was 91.9%; in [8], 43.2%; in [9] it was 72.2%.

Consider `C=C(C=O)[C@@H]1CC[C@]2(C(=O)O)CC[C@]3(C)C(CC[C@@H]4[C@@](C)(CCC#N)[C@H](C(=C)C=O)CC[C@]43C)[C@@H]12` (some centres not stated), for which the growth was 0.41% (active) in test [1]; -8.52% (active) in test [2]; -9.95% (active) in test [3]; 127% in test [4]; 18.7% in test [5]; 126% in test [6]. The growth in [7] was 14.6%; in test [8], 47.1%; in test [9], 5.79% (active).

As for `O=C(/C=C/c1cc(Cl)ccc1Cl)Nc1ncc(Cc2ccc(Cl)cc2)s1`, the growth was 14% in test [1]; 16.2% in test [2]; 1.15% (active) in test [3]; 23.9% in [4]; 30.4% in [5]; 35.6% in test [6]. The growth in test [7] was 5.94% (active); in test [8] it was 6.99% (active); in test [9], -5.33% (active).

The record behind these values is PubChem BioAssay (NCI).
